Experimental findings from PubChem BioAssay (Tox21) are described below.

Values joined by “and” are separate entries in the source; they are usually repeats but may differ in a detail not shown here. Identical values can stand only once. Results filed as inconclusive are left out. Some compounds were tested as several samples or in several runs, with calls that do not always agree. Active and inactive are the calls of the source. Unless noted, calls come from the whole dose curve; as a rule, active = well fitted curve in the direction sought with a large enough effect in the repeat runs; inconclusive = weak or mixed curves; inactive = no such curve, though single readings can be large; an effect the other way counts as inactive or inconclusive.

Assay [1] in a line: Human pregnane X receptor (PXR) small molecule agonists, qHTS cell viability counter screen (AID 1346977). Note: nearly all actives have a fitted effect of over 50% in size. Note: potency is the fitted concentration of half-maximal effect. The gist of the method:
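Same-well viability read: CellTiter-Fluor added after 23 hr compound exposure, fluorescence measured 1 hr later. Cells were PXR-Luc HepG2 seeded at 2,000/well in 5% charcoal-stripped FBS medium, rested 5 hr before dosing at 37 C.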
Background: qHTS replaces the single test concentration by a dilution series.

A short description of assay [2]: Caspase-3/7 induction in HepG2 cells by small molecules, qHTS assay (AID 1346978). Note: nearly all actives have a fitted effect of over 15% in size. Note: potency is the fitted concentration of half-maximal effect. In outline:
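Wild-type HepG2 cells (2,000/well) were settled 5 h at 37 C, 5% CO2, then exposed to compounds in DMSO for 17 h. Caspase-3/7 activity was read by luminescence 30 min after adding Caspase-Glo 3/7 reagent at room temperature.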

Assay [3] is described as follows: Caspase-3/7 induction in CHO-K1 cells by small molecules, qHTS cell viability counter screen (AID 1346979). Note: nearly all actives have a fitted effect of over 35% in size. Note: potency is the fitted concentration of half-maximal effect. In outline: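 Cytotoxicity counter screen: CellTiter-Fluor added to compound-treated wild-type CHO-K1 cells at 16 h (37C, 5% CO2), fluorescence measured 1 h later; same wells as caspase-3/7 measurement.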
The nature of assay [4]: Caspase-3/7 induction in CHO-K1 cells by small molecules, qHTS assay (AID 1346980). Note: nearly all actives have a fitted effect of over 15% in size. The gist of the method:
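Wild-type cells were seeded at 1,500 per well and settled 5 hr at 37 C, 5% CO2, then exposed to DMSO-dissolved compounds for 17 hr. Caspase-Glo 3/7 reagent was added, and luminescence was read after 30min at room temperature.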

Assay [5] can be described thus: Caspase-3/7 induction in HepG2 cells by small molecules, qHTS cell viability counter screen (AID 1346981). Note: nearly all actives have a fitted effect of over 30% in size. Note: potency is the fitted concentration of half-maximal effect. The gist of the method: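 Wild-type HepG2 cells, 2,000/well, settled 5 hr at 37 C, 5% CO2 before compound addition. Viability read by CellTiter-Fluor fluorescence, reagent added after 16 hr compound exposure, then 1 hr at 37C, in the same wells as the caspase read.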

The target in assay [6] is Nuclear receptor subfamily 1 group I member 2 (Homo sapiens) (UniProt O75469). Briefly: Human pregnane X receptor (PXR) small molecule agonists, qHTS assay (AID 1346982). Note: nearly all actives have a fitted effect of over 35% in size. Note: potency is the fitted concentration of half-maximal effect. In outline:
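PXR-Luc HepG2 reporter cells (CYP3A4-driven luciferase) in 5% charcoal-stripped FBS medium, plated 5 h before compound addition, then treated 24 h at 37C. Luciferase read by ONE-Glo luminescence after 30 min at room temperature.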

Assay [7] deals with Acetylcholinesterase (Homo sapiens) (UniProt P22303). Briefly: Acetylcholinesterase (AChE) small molecule antagonists: colormetric cell-based qHTS assay (AID 1347395; calls by dose curve; note: nearly all actives have a fitted effect of over 30% in size). The gist of the method: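 Colorimetric readout: DTNB quantifies thiocholine from acetylthiocholine hydrolysed by endogenous AChE of SH-SY5Y cells (2,000/well, plated overnight). Compound pretreatment 30 min, substrate incubation 90 min, both 37 C.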

Assay [8] shares this target. Briefly: Acetylcholinesterase (AChE) small molecule antagonists: enzyme-based qHTS assay (AID 1347397; calls by dose curve; note: nearly all actives have a fitted effect of over 55% in size). To be noted: Potency: AChE enzyme activity inhibition. In outline: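 Human recombinant acetylcholinesterase; substrate acetylthiocholine; thiocholine quantified with DTNB (colorimetric). Compound preincubation 30 min RT; reaction 10 min RT.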
For assay [9] the target is unchanged. Briefly: Acetylcholinesterase (AChE) small molecule antagonists: fluorescence cell-based qHTS assay (AID 1347398; calls by dose curve; note: nearly all actives have a fitted effect of over 50% in size). The following applies: Potency: AChE activity. In outline: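 Thiocholine generated from acetylthiocholine by SH-SY5Y cell AChE is detected with Thiolite Green (Ex/Em 490/520 nm) after 40 min at room temperature, following 30 min compound pretreatment at 37 C.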

Assay [10] shares this target. Briefly: Acetylcholinesterase (AChE) small molecule antagonists: enzyme-based qHTS assay with human liver microsomes (AID 1347399; calls by dose curve; note: nearly all actives have a fitted effect of over 60% in size). The following applies: Potency: qHTS inhibition. In outline: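 Recombinant human AChE (50 mU/mL in the enzyme mix) and human liver microsomes (0.25 mg/mL final) were preincubated with compound and NADPH (0.25 mg/mL final) for 30 min at 37 C. Acetylthiocholine/DTNB was then added; thiocholine was read colorimetrically after 10 min at room temperature.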

Assay [11] has as its target Cytochrome P450 2D6 (Homo sapiens) (UniProt P10635). Kind of assay: Cytochrome P450 Family 2 Subfamily D Member 6 (CYP2D6) small molecule antagonists: luciferase reporter qHTS assay (AID 1671196). Note: nearly all actives have a fitted effect of over 50% in size. Note: potency is the fitted concentration of half-maximal effect. The gist of the method:
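Cell-free P450-Glo system: CYP2D6 with proluciferin substrate was pre-incubated with compound for 10 min, then reacted with NADPH regeneration for 1 h at room temperature. Luciferin product was detected after 20 min, and data were reported as relative luminescence units.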
A general note: In a reporter assay the amount or activity of a reporter protein is the signal.

The target in assay [12] is Cytochrome P450 2C19 (Homo sapiens) (UniProt P33261). Briefly: Cytochrome P450 Family 2 Subfamily C Member 19 (CYP2C19) small molecule antagonists: luciferase reporter qHTS assay (AID 1671197). Note: nearly all actives have a fitted effect of over 65% in size. Note: potency is the fitted concentration of half-maximal effect. In outline:
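Inhibition of CYP2C19 was scored from loss of luminescence in a P450-Glo proluciferin substrate assay, NADPH-started and run 1 h at 37C, with ketoconazole as positive control.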

In assay [13] the target is Cytochrome P450 2C9 (Homo sapiens) (UniProt P11712). Kind of assay: Cytochrome P450 Family 2 Subfamily C Member 9 (CYP2C9) small molecule antagonists: luciferase reporter qHTS assay (AID 1671198). Note: nearly all actives have a fitted effect of over 50% in size. Note: potency is the fitted concentration of half-maximal effect. In outline: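 CYP2C9 activity was measured with a P450-Glo proluciferin substrate. Enzyme–substrate mix was held with compound for 10 min at room temperature, then NADPH regeneration solution was added for 1 h at 37C. Luciferin product was read as luminescence.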

For assay [14], the target named is Cytochrome P450 1A2 (Homo sapiens) (UniProt P05177). Briefly: Cytochrome P450 Family 1 Subfamily A Member 2 (CYP1A2) small molecule antagonists: luciferase reporter qHTS assay (AID 1671199). Note: nearly all actives have a fitted effect of over 50% in size. Note: potency is the fitted concentration of half-maximal effect. The gist of the method: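 P450-Glo CYP1A2 enzyme–proluciferin substrate mix with compound 10 min at room temperature, then NADPH regeneration 1 h at room temperature. Luciferin detection reagent added, luminescence read after 20 min; furafylline positive control.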

Assay [15] concerns the target Voltage-gated inwardly rectifying potassium channel KCNH2 (Homo sapiens) (UniProt Q12809). Kind of assay: Human Ether-a-go-go-Related Gene (hERG) channel small molecule antagonists: fluorescence cell-based qHTS assay (AID 1671200). The gist of the method: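 Thallium flux as potassium surrogate: FluxOR II dye loaded 1 h at room temperature into hERG-expressing U2OS cells, then stimulus buffer added after 10 min. Kinetic 480 nm excitation/540 nm emission read, 2 min.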
In general terms: The hERG channel carries a current that helps repolarise heart muscle cells.

Assay [16] has as its target Cytochrome P450 3A4 (Homo sapiens) (UniProt P08684). Kind of assay: Cytochrome P450 Family 3 Subfamily A Member 4 (CYP3A4) small molecule antagonists: luciferase reporter qHTS assay (AID 1671201). Note: nearly all actives have a fitted effect of over 50% in size. Note: potency is the fitted concentration of half-maximal effect. In outline: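 Recombinant human CYP3A4 converts a proluciferin substrate to luciferin over 1 h at room temperature after NADPH regeneration solution is added (compound preincubated 10 min); detection reagent stops reaction, luminescence read 20 min later as relative units.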

Sequence of Cytochrome P450 2C9 (Homo sapiens) (P11712 whole entry, looked up): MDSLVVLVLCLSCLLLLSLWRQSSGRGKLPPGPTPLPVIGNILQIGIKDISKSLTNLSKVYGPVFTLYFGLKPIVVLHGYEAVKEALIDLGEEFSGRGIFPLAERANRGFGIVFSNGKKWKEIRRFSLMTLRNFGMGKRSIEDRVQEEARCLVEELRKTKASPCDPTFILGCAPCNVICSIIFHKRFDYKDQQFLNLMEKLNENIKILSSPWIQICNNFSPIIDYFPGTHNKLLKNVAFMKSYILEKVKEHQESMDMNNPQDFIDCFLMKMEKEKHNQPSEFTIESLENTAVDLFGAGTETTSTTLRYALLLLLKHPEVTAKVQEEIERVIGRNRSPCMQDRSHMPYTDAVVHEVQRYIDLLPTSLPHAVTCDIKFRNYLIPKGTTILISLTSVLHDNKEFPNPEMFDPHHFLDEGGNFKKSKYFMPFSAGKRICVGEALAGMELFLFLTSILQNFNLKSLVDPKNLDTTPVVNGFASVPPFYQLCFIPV
Sequence of Voltage-gated inwardly rectifying potassium channel KCNH2 (Homo sapiens) (Q12809 whole entry, looked up): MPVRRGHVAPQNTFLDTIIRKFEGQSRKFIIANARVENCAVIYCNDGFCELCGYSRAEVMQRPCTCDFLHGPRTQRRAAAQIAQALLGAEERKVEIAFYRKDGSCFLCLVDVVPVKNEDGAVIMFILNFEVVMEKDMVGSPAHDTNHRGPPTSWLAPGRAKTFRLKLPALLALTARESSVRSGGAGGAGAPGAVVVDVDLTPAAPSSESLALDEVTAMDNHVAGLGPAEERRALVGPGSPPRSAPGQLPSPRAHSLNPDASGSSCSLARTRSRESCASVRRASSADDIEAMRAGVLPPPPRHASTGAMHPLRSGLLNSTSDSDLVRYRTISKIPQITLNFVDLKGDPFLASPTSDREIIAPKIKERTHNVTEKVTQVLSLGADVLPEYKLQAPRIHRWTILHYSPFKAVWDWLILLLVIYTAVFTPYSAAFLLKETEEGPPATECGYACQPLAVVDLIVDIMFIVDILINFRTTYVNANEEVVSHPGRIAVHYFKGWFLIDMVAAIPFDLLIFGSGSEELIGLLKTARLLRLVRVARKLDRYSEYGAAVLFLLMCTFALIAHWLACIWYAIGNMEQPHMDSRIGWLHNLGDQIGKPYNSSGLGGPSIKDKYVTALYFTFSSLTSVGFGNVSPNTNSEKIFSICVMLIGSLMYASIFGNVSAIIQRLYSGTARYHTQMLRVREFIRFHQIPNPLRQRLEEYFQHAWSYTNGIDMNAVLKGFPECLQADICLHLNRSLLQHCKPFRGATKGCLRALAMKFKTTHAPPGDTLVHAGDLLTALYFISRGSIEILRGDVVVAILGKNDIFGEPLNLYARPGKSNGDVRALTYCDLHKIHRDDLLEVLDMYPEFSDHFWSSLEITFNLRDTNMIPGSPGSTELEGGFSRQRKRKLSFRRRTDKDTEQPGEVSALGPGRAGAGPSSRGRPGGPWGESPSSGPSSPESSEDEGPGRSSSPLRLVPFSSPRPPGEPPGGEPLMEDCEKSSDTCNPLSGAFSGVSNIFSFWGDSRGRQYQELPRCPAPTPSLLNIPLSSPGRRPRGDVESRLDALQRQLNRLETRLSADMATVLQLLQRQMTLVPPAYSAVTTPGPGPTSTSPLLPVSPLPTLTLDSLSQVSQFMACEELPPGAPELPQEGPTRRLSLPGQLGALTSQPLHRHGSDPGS
Sequence of Nuclear receptor subfamily 1 group I member 2 (Homo sapiens) (O75469 whole entry, looked up): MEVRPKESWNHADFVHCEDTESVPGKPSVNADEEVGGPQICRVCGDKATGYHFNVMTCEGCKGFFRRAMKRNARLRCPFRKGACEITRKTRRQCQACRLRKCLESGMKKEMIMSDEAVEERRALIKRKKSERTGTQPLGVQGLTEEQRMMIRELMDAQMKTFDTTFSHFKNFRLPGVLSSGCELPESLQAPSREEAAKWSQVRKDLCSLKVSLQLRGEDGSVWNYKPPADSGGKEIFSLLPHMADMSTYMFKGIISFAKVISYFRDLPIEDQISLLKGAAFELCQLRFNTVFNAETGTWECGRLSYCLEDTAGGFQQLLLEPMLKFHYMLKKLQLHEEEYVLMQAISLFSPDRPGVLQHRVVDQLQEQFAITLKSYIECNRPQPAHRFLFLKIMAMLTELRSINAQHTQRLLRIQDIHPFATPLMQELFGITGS
Sequence of Cytochrome P450 1A2 (Homo sapiens) (P05177 whole entry, looked up): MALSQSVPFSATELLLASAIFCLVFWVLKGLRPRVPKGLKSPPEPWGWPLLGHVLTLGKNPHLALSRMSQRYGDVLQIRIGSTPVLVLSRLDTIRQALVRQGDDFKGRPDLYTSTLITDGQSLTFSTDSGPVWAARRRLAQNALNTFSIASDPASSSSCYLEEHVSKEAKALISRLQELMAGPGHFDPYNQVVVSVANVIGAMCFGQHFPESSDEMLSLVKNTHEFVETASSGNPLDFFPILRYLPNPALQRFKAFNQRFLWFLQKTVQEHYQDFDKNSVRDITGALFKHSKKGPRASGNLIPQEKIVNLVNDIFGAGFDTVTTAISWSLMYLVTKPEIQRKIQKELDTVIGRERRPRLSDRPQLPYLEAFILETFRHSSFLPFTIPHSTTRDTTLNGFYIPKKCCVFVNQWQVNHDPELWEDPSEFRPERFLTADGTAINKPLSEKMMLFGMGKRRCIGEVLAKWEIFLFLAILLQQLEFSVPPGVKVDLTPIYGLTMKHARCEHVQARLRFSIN
Sequence of Acetylcholinesterase (Homo sapiens) (P22303 whole entry, looked up): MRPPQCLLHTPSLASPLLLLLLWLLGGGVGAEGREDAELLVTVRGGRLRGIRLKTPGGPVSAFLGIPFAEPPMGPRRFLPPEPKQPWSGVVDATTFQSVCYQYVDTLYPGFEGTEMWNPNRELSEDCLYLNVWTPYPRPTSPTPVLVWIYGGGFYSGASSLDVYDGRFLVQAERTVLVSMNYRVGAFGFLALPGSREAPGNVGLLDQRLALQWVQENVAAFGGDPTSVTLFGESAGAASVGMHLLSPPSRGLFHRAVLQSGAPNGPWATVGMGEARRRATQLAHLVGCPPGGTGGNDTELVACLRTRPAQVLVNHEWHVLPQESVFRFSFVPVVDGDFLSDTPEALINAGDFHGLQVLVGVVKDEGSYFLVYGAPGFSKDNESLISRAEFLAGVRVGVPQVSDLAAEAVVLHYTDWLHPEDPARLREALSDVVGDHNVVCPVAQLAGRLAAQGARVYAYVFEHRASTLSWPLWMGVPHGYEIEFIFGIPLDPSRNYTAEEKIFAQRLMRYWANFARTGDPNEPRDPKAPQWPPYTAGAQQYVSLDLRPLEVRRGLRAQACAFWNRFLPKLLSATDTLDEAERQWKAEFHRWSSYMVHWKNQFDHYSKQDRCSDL
Sequence of Cytochrome P450 2D6 (Homo sapiens) (P10635 whole entry, looked up): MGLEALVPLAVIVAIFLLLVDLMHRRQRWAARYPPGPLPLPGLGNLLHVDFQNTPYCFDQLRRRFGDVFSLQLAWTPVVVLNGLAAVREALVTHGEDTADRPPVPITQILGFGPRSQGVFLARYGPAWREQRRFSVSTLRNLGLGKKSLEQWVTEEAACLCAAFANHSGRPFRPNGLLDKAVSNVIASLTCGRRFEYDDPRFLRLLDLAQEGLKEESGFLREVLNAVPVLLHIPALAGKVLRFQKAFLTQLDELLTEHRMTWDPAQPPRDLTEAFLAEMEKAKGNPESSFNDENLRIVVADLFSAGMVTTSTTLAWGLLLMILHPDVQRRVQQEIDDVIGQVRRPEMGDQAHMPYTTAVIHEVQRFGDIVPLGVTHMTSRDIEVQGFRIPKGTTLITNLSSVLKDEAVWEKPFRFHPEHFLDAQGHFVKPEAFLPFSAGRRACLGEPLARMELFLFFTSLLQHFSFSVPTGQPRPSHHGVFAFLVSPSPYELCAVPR
Sequence of Cytochrome P450 2C19 (Homo sapiens) (P33261 whole entry, looked up): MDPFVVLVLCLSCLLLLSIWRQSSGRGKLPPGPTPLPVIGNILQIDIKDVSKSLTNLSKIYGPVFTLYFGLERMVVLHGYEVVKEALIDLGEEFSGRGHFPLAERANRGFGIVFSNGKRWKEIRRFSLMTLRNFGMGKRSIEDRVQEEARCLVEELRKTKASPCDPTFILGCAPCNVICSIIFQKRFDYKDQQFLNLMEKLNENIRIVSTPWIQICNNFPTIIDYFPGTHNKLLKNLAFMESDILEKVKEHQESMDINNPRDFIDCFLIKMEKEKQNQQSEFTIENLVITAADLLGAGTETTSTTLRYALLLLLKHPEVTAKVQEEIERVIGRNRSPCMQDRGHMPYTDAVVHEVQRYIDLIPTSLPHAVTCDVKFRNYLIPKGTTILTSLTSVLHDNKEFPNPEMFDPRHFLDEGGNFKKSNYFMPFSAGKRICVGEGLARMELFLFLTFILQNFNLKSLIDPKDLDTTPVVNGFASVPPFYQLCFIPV
Sequence of Cytochrome P450 3A4 (Homo sapiens) (P08684 whole entry, looked up): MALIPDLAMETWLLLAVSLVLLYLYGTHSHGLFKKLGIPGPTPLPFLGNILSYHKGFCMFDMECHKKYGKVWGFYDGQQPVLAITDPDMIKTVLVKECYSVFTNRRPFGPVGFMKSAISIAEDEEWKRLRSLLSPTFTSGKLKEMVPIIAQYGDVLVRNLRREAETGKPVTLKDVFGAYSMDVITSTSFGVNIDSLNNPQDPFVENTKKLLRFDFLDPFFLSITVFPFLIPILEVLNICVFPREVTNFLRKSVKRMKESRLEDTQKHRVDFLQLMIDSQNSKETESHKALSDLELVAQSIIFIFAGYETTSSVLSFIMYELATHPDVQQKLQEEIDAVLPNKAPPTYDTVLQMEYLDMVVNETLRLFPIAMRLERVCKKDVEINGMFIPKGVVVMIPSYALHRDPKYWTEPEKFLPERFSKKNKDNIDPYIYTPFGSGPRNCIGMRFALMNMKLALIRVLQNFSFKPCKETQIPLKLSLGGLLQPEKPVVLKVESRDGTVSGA

As for `Nc1ccc([N+](=O)[O-])cc1N`, the Potency in assay [1] was 22.4 µM (active) and 61.1 µM (active); in assay [3] it was 6.11 µM (active) and 30.6 µM (active); in assay [5] it was 54.4 µM (active) and 54.5 µM (active); in assay [6], 8.63 µM (active); in [11], “inactive and 71 µM (active)”; in assay [12], 25.2 µM (active). In addition, the Potency in assay [13] is 39.9 µM (active) and 63.3 µM (active); in assay [14] it was 35.6 µM (active) and 31.7 µM (active); in [16], 35.6 µM (active) and inactive. The Potency entry in assay [2], in assay [4], in [7], in assay [8], in [9] and in assay [10] was “inactive” throughout. Further, in [15], the Potency result is “inactive”.
Consider `OCCOCCO`, for which the Potency entry in assay [1], in assay [4], in assay [5], in assay [7], in [8] and in assay [9] was “inactive” in each case. Further, the Potency entry in [10], in assay [11], in assay [13], in [14], in [15] and in [16] was “inactive” throughout. The Potency in [2] is 31.5 µM (active) and inactive; in assay [3] it was 7.92 µM (active) and inactive; in assay [6], 62.9 µM (active) and inactive; in [12], 82.1 µM (active) and inactive.
For the compound `ClC(Cl)=C(Cl)C(Cl)=C(Cl)Cl`, the Potency entry in assay [1], in assay [2], in assay [3], in assay [4], in assay [5] and in assay [6] was “inactive” throughout. Also, the Potency result in assay [7], in assay [8], in assay [9], in assay [10], in [11] and in assay [12] was “inactive” in each case. Also, the Potency entry in [13], in assay [14], in assay [15] and in [16] was “inactive” in each case.
On to `C=C(C)C#N`, for which the Potency entry in [1], in [2], in [3], in [4], in [5] and in assay [6] was “inactive” in each case. Besides, the Potency result in assay [7], in assay [8], in [9], in assay [10], in [11] and in [12] was “inactive” in each case. In addition, the Potency entry in assay [13], in [14], in assay [15] and in assay [16] was “inactive” each time.
For the compound `Oc1ccc(Cl)cc1Cl`, the Potency result in assay [1], in assay [2], in assay [3], in [4], in assay [5] and in assay [6] was “inactive” in each case. Further, the Potency result in [7], in [8], in assay [9], in assay [10], in assay [11] and in [13] was “inactive” throughout. For the same compound, the Potency result in assay [15] and in assay [16] was “inactive” each time. The Potency in assay [12] was 70.5 µM (active) and inactive; in [14] it was 35.3 µM (active) and 39.9 µM (active).
